Compound activity as filed in PubChem BioAssay.
An excerpt weighted towards active compounds, which were near 4.3% of everything screened.
BoNT F protease = blocks Botulinum neurotoxin F light chain protease; Multiplex microsphere protease cleavage assay, flow cytometry; inhibition, % at 10 µM; 360,000 tested, 0.22% active; in the data active means inhibition above about 35%, passing the limit was not always enough; inconclusive means no clear call, values can overlap the other calls
MazF activator = MazEF (E. coli) toxin RNase activation; FAM/BHQ RNA-DNA oligo cleavage fluorescence, 5 h; 350,000 tested, 0.32% active; activation, % at 20 µM; AID 504720; P0AE70; in the data active means activation above about 50%
Target sequence (P0AE70 whole entry, looked up): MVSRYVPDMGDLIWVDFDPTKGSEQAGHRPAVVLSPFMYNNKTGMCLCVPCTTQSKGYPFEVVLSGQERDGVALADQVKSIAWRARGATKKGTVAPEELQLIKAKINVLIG
Bead autofluor = compound fluorescence in toxin protease inhibitor counterscreen | AID 624483 | compound autofluorescence counterscreen, microsphere flow cytometry; active compounds read high | 360,000 tested, 3.1% active | fluorescence intensity (test concentration not listed); in the data active means fluorescence intensity above about 16000; inconclusive means no clear call, values can overlap the other calls
PfHsp40 yeast = rescue of PfHsp40-mediated yeast toxicity. S. cerevisiae expressing PfHsp40, growth rescue, ATP luminescence. growth rescue, % at 12.5 µM. 340,000 tested, 0.68% active. AID 504582; in the data active means growth rescue above about 28%, passing the limit was not always enough; inconclusive means no clear call, values can overlap the other calls;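 further: yeast W303a lacking pdr1 and pdr3 grown in galactose medium; growth measured after three days at 30 °C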
Anthrax LF inh2 = blocks Bacillus anthracis lethal factor protease; multiplex microsphere protease cleavage assay, LF; inhibition, % at 10 µM; 360,000 tested, 0.12% active
BoNT-A LC inh2 = BoNT A light chain protease inhibition; AID 588499; multiplex microsphere protease substrate cleavage, flow cytometry; 360,000 tested, 0.17% active; inhibition, % at 10 µM
Numbers stand for hits; i = inactive; ? = inconclusive; nt = not tested or not shown. Unless noted, no stated cut-off is given here; in the data, active means inhibition above about 30%; inconclusive means no clear call, values can overlap the other calls; inactive means below that.

SMILES	BoNT F protease	MazF activator	Bead autofluor	PfHsp40 yeast	Anthrax LF inh2	BoNT-A LC inh2
Cc1nc(C)c(C(=O)O)c(-c2cccs2)c1C(=O)O	?	i	i	i	i	i
COc1ccc(-c2nnn(CC(=O)N(C3CCCCC3)C(C)C(=O)NC3CCCC3)n2)cc1OC (stereo unspecified)	i	i	23408	i	i	i
CCOc1cccc(CNC2CN3CCC2CC3)c1 (stereo unspecified)	i	i	16409	i	i	?
O=[N+]([O-])c1ccc(Oc2ccc(S(=O)(=O)Nc3ccccc3)cc2)cc1	i	i	i	388.1	i	i
CCC12CN3CCN(CC(C3)C1O)C2 (stereo unspecified)	i	i	i	i	i	i
COc1cc(/C=C/C(=O)O)ccc1O	i	i	i	i	i	i
CC(C)(C)OC(=O)N1CCC(C(=O)NCC2CCCO2)CC1 (stereo unspecified)	i	i	i	i	i	i
COC(=O)[C@H](Cc1ccccc1)NC(=O)C1CCN(C(=O)[C@H](C)NS(=O)(=O)c2ccc(C)cc2)CC1	i	i	i	i	i	i
CCC1(C)Cc2ccccc2-c2nc(NCCO)n(-c3ccccc3)c(=O)c21 (stereo unspecified)	i	i	16333	i	i	i
CCc1nnc(NC(=O)CN2CC(C)OC(C)C2)s1 (stereo unspecified)	34	i	i	i	i	i
O=C(O)c1cc(Cl)ccc1-c1ccc(/C=C/c2cc(C(F)(F)F)[nH]c(=O)n2)o1	i	i	i	i	i	i
CCOc1ccc(CCNC(=O)COC(=O)c2oc3ccccc3c2COC)cc1OCC	i	i	i	i	i	i
COc1ccccc1NC(=O)/C=C/c1cc([N+](=O)[O-])ccc1OC(F)F	i	i	i	i	i	i
CCC(CO)NCc1ccc2c(c1)n(C)c(=O)n2C (stereo unspecified)	i	i	16488	i	i	i
O=C(OCC(=O)N1CCN(c2ccccc2)CC1)c1cccc(Cl)c1	i	i	23047	i	i	?
Cc1cc(NC(=O)CSc2nc(C3CC3)nc3sc4c(c23)CCC(C)C4)no1 (stereo unspecified)	nt	i	nt	nt	nt	nt
COc1cccc(C2=NOC(C(=O)Nc3cc(OC)c(OC)c(OC)c3)C2)c1 (stereo unspecified)	i	i	21270	i	i	i
COc1cc(/C=C/C(=O)CC(=O)/C=C/c2ccc(O)c(OC)c2)ccc1O	i	i	i	?	i	30.8
CCC(=O)N(Cc1ccco1)c1nc(-c2ccc(OC)cc2)cs1	i	i	i	i	i	i
COc1cc2c(cc1OC)C(c1ccc(O)cc1)NCC2 (stereo unspecified)	?	i	i	74	i	i
CC(C)C1S/C(=N/N=C/c2ccco2)NC1=O (stereo unspecified)	i	i	i	58	i	i
N#Cc1ccsc1NC(=O)c1ccccn1	i	i	22222	i	i	i
O=C(Nc1ccc2c3c(cccc13)CC2)c1ccco1	i	i	i	i	i	i
O=C(CCc1ccccc1)Nc1ccc2c(c1)C(=O)OC2	i	i	i	i	i	i
O=C(NNC(=S)Nc1ccccc1)c1cccs1	i	i	i	i	i	i
SMILES	BoNT F protease	MazF activator	Bead autofluor	PfHsp40 yeast	Anthrax LF inh2	BoNT-A LC inh2
COc1ccc(OCC(=O)N2CCN(C(=O)c3cccc4ccccc34)CC2)cc1	i	i	21547	i	i	i
CCc1ccc2c(c1)C(c1cccs1)=NNC(c1cccnc1)=N2	i	i	19854	i	i	?
CCOc1cccc(/C=N/NC(=S)Nc2cc(S(=O)(=O)N3CCOCC3)ccc2N2CCOCC2)c1O	i	i	i	59.5	i	i
O=C(CSc1nc2ccccc2s1)N/N=C/c1cc([N+](=O)[O-])ccc1O	i	i	i	190	i	i
Cc1c(C)c2c(OCC(=O)N3CCC(C(N)=O)CC3)cc3c(c2oc1=O)CCC(C)(C)O3	i	i	i	i	i	i
Oc1[nH]c(=S)sc1C=C1N=c2ccccc2=N1	?	i	i	i	i	i
O=C(c1cc(-c2cccs2)nn1-c1ccccc1)N1CCN(S(=O)(=O)c2ccccc2)CC1	i	i	i	i	i	i
Cn1ncc([N+](=O)[O-])c1C(=O)Nc1ccn(Cc2ccccc2F)n1	i	i	24402	i	i	i
CCCn1c(O)c(N=NC(=O)CNC(=O)c2ccncc2)c2ccccc21	i	i	i	i	i	i
CCN(C(=O)COc1cc(=O)n(CC)c2ccccc12)c1cccc(Cl)c1	i	i	20694	i	i	i
CCN1CNC(=S)N(c2cc(C)ccc2C)C1	i	i	21089	i	i	?
O=C(Nc1cccc2cccnc12)c1cccnc1	i	i	18275	i	i	i
Cc1cc(C)c2c(c1)CC(C)(C)CC2=O	i	i	i	i	i	i
Cc1ccc(C(=O)NCC(=O)N(C)CC(=O)Nc2c(Cl)cccc2Cl)s1	?	i	?	i	i	i
C=CCSc1cc(C)nc2c(-c3ccc(Cl)cc3)c(C)nn12	i	i	20069	i	i	i
Cc1c(Cl)ccc(S(=O)(=O)N2CCN(C)CC2)c1Cl	i	i	i	nt	i	i
CC(C)c1cccc(C(C)C)c1NC(=S)Nc1cccc(Cl)c1	?	i	i	i	i	?
CCCc1cc(C(=O)NNC(=S)NC2CCCCC2)cs1	i	i	i	i	i	i
Cc1cccc(NC(=O)C2CCN(C(=O)c3ccc(Cl)cc3)CC2)n1	i	i	?	i	i	i
CCN1CCCC1CNC(=O)C1CCN(Cc2nc(-c3cccc(Br)c3)oc2C)CC1 (stereo unspecified)	i	i	18142	i	i	i
CC(C)c1ccccc1OCCCCCN1CCOCC1	?	i	i	nt	i	i
Cc1cccc(CNC(=O)C(C)n2nc(C)c3c(C)n(-c4ccccc4)nc3c2=O)c1 (stereo unspecified)	i	i	i	i	i	i
COc1ccc(C(=O)Nn2cnnc2)c(OC)c1	i	i	21828	i	i	i
O=C(N/N=C/c1ccncc1)c1cccs1	i	i	i	i	i	i
COc1ccc(NS(=O)(=O)c2ccc(OC)c(OC)c2)cc1OC	i	i	i	i	i	i
Nc1c(C(=O)Nc2ccc(S(=O)(=O)N3CCCC3)cc2)sc2nc3cc4c(cc3cc12)CCC4	i	56.6	i	i	i	i
CCOc1ncccc1C(=O)OCC(=O)Nc1cc(C)ccc1C	i	i	23113	i	i	i
Cc1ccc(NC(=O)CS(=O)CC(=O)N(CC(=O)NC(C)(C)C)c2cccc(C)c2C)cc1 (stereo unspecified)	i	i	i	i	i	i
Clc1ccc2c(NCc3ccccc3)ccnc2c1	i	i	i	i	i	i
